Active and inactive are the calls of the source. Rule for the calls: active = hit-call score of the fitted dose curve at least 0.9, where 1 is the maximum; inactive = score below 0.9.
Biological target: Signal transducer and activator of transcription 3 (Homo sapiens) (UniProt P40763)
Experiment: ATG_STAT3_CIS: Attagene CIS-FACTORIAL HepG2 Assay for human Signal Transducer and Activator of Transcription 3 (STAT3) (AID 2282963)
Conditions: HepG2, Attagene cis-factorial STAT3 reporter transcription; actives raise or lower the signal
Procedure, shortened: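 Readout is reporter transcript quantified by RT-PCR and capillary electrophoresis, with 6-FAM primer extension and HpaI digestion. Total RNA is taken 24 h after dosing transiently transfected HepG2 carrying cis-regulated reporter units. Bidirectional fit against DMSO.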

Sequence of Signal transducer and activator of transcription 3 (Homo sapiens) (P40763 whole entry, looked up): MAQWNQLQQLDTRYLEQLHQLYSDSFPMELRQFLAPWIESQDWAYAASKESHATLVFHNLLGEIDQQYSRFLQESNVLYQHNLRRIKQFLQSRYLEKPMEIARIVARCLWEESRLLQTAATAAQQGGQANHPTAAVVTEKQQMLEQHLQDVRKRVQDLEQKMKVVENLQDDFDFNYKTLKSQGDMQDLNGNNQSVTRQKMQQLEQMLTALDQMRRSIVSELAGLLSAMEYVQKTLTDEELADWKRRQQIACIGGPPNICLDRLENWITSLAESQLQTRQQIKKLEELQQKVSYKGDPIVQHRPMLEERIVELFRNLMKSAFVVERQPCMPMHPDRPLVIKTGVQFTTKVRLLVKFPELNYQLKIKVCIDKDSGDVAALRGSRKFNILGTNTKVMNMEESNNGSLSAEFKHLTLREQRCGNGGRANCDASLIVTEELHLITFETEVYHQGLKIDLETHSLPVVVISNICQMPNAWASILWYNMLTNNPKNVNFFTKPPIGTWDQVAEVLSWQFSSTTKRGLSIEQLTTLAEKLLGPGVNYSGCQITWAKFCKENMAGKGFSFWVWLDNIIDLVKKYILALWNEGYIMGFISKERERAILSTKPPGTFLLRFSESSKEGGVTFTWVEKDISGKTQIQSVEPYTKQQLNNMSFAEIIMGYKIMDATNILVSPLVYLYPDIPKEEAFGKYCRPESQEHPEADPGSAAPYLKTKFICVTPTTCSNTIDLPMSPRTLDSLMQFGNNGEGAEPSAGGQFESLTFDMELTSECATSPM

Q: Which outcome does the source give for C=C(C)C(=O)OCC(F)(F)C(F)(F)C(F)(F)F here?
A: inactive

Q: Which outcome does the source give for O=P(O)(O)OCCC(F)(F)C(F)(F)C(F)(F)C(F)(F)C(F)(F)C(F)(F)F here?
A: inactive

Q: With CC(=O)Nc1ccc(N=Nc2cc(C)ccc2O)cc1 as the molecule, how does the outcome read?
A: inactive

Q: Which outcome does the source give for CC(C)OC(=O)c1ccccc1C(=O)OC(C)C here?
A: inactive

Q: With OC[C@@H](O)[C@@H](O)[C@H](O)[C@@H](O)CO as the molecule, how does the outcome read?
A: inactive

Q: With CN(C)Cc1ccccc1O as the molecule, how does the outcome read?
A: inactive

Q: Which outcome does the source give for CC(C)c1ccccc1N here?
A: inactive

Q: For COC(=O)C1CCC(C(=O)OC)CC1 (centres undefined), which outcome is on record?
A: inactive

Q: With Nc1cc(Cl)c(N)c(Cl)c1 as the molecule, how does the outcome read?
A: inactive

Q: For O=C(O)C(F)(F)C(F)(F)OC(F)(F)F, which outcome is on record?
A: inactive

Q: For CC(C)=CCCC(C)CCOC(=O)C(C)C (centres undefined), which outcome is on record?
A: inactive

Q: For N=C(N)C(F)(F)C(F)(F)C(F)(F)C(F)(F)C(F)(F)C(F)(F)C(F)(F)F, which outcome is on record?
A: inactive

Q: For O=C(Cl)C(F)(F)C(F)(F)C(F)(F)C(F)(F)C(F)(F)C(F)(F)C(F)(F)C(F)(F)F, which outcome is on record?
A: inactive

Q: With CS(C)(=O)=O as the molecule, how does the outcome read?
A: inactive

Q: Which outcome does the source give for O=C(O)C(F)(F)C(F)(F)C(F)(F)C(F)(F)C(F)(F)C(F)(F)C(F)(F)C(F)(F)C(F)(F)C(F)(F)C(F)(F)C(F)(F)F here?
A: inactive

Q: Which outcome does the source give for O=C(O)C(F)(F)C(F)(F)C(F)(F)C(F)(F)F here?
A: inactive

Q: Which outcome does the source give for Cc1ccc(S(=O)(=O)NCl)cc1 here?
A: inactive

Q: With FC(F)(F)C(F)(F)C(F)(F)C(F)(F)C(F)(F)C(F)(F)CCS as the molecule, how does the outcome read?
A: inactive

Q: With CCCCCCCCC(F)(F)C(F)(F)C(F)(F)C(F)(F)C(F)(F)C(F)(F)F as the molecule, how does the outcome read?
A: inactive

Test system: not listed separately
Experiment: ATG_TA_CIS: Attagene CIS-FACTORIAL HepG2 Assay for human TA Basal Promoter (AID 2282964)
Conditions: HepG2 Attagene CIS-factorial TA basal promoter reporter; actives raise or lower the signal
Procedure, shortened: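 Multiplexed mRNA reporter assay, HepG2, 24 h. Reporter cDNA amplified, 6-FAM primer-extended, HpaI-cut, CE-sized; DMSO = negative control and baseline.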

Q: Which outcome does the source give for Nc1ccc(S(=O)(=O)Nc2nccs2)cc1 here?
A: inactive

Q: With C=C(C)C(=O)OCC(F)(F)C(F)(F)C(F)(F)F as the molecule, how does the outcome read?
A: inactive

Q: For O=P(O)(O)OCCC(F)(F)C(F)(F)C(F)(F)C(F)(F)C(F)(F)C(F)(F)F, which outcome is on record?
A: inactive

Q: Which outcome does the source give for CC(=O)Nc1ccc(N=Nc2cc(C)ccc2O)cc1 here?
A: inactive

Q: With FC(F)(F)C(F)(F)C(F)(F)C(F)(F)CCI as the molecule, how does the outcome read?
A: inactive

Q: For CCc1c(Br)c(Br)c(Br)c(Br)c1Br, which outcome is on record?
A: inactive

Q: With CC(C)(C)c1ccc(OC2CCCCC2O)cc1 (centres undefined) as the molecule, how does the outcome read?
A: inactive

Q: With CC(C)OC(=O)c1ccccc1C(=O)OC(C)C as the molecule, how does the outcome read?
A: inactive

Q: Which outcome does the source give for OC[C@@H](O)[C@@H](O)[C@H](O)[C@@H](O)CO here?
A: inactive

Q: Which AC50 does the source give for CN(C)Cc1ccccc1O here?
A: 165 µM (active)

Q: Which outcome does the source give for CCc1ccc(C(c2ccc(CC)cc2)C(Cl)Cl)cc1 here?
A: inactive

Q: With CC(C)c1ccccc1N as the molecule, how does the outcome read?
A: inactive

Q: For C1COCCN1, which outcome is on record?
A: inactive

Q: For COC(=O)CCC(F)(F)C(F)(F)C(F)(F)C(F)(F)F, which outcome is on record?
A: inactive

Q: With C=CC(=O)OCC(F)(F)C(F)(F)C(F)(F)C(F)(F)C(F)(F)C(F)(F)C(F)(F)F as the molecule, how does the outcome read?
A: inactive

Q: For O=S(=O)(O)c1ccc2ccccc2c1, which outcome is on record?
A: inactive

Q: With CCCCC(CC)COP(=O)(O)OCC(CC)CCCC (centres undefined) as the molecule, how does the outcome read?
A: inactive

Q: With COC(=O)C1CCC(C(=O)OC)CC1 (centres undefined) as the molecule, how does the outcome read?
A: inactive

Q: With Nc1cc(Cl)c(N)c(Cl)c1 as the molecule, how does the outcome read?
A: inactive

Q: Which outcome does the source give for O=C(O)C(F)(F)C(F)(F)OC(F)(F)F here?
A: inactive

Q: Which outcome does the source give for CC(C)=CCCC(C)CCOC(=O)C(C)C (centres undefined) here?
A: inactive

Q: For N=C(N)C(F)(F)C(F)(F)C(F)(F)C(F)(F)C(F)(F)C(F)(F)C(F)(F)F, which outcome is on record?
A: inactive

Q: For O=C(Cl)C(F)(F)C(F)(F)C(F)(F)C(F)(F)C(F)(F)C(F)(F)C(F)(F)C(F)(F)F, which outcome is on record?
A: inactive

Q: For C=CC(F)(F)C(F)(F)C(F)(F)C(F)(F)C(F)(F)C(F)(F)C(F)(F)C(F)(F)F, which outcome is on record?
A: inactive

Q: For CS(C)(=O)=O, which outcome is on record?
A: inactive

Q: Which outcome does the source give for O=C(O)C(F)(F)C(F)(F)C(F)(F)C(F)(F)C(F)(F)C(F)(F)C(F)(F)C(F)(F)C(F)(F)C(F)(F)C(F)(F)C(F)(F)F here?
A: inactive

Q: With O=C(O)C(F)(F)C(F)(F)C(F)(F)C(F)(F)F as the molecule, how does the outcome read?
A: inactive

Q: Which outcome does the source give for Cc1ccc(S(=O)(=O)OCC(F)(F)C(F)(F)C(F)(F)C(F)(F)C(F)(F)C(F)F)cc1 here?
A: inactive

Q: For Cc1ccc(S(=O)(=O)NCl)cc1, which outcome is on record?
A: inactive

Q: For C=C(C)C(=O)OCC(F)(F)C(F)(F)C(F)(F)C(F)(F)C(F)(F)C(F)(F)C(F)(F)F, which outcome is on record?
A: inactive

Q: With FC(F)(F)C(F)(F)C(F)(F)C(F)(F)C(F)(F)C(F)(F)CCS as the molecule, how does the outcome read?
A: inactive

Q: Which outcome does the source give for CCCCCC=O here?
A: inactive

Q: For CCCCCCCCC(F)(F)C(F)(F)C(F)(F)C(F)(F)C(F)(F)C(F)(F)F, which outcome is on record?
A: inactive

Q: Which outcome does the source give for Cc1cc(C)cc(O)c1 here?
A: inactive

Q: Which outcome does the source give for O=S(=O)(OCCOC(F)(F)F)C(F)(F)F here?
A: inactive
